# Reference: PubChem BioAssay (EPA / NIEHS)
# Values joined by “and” are separate entries in the source; they are usually repeats but may differ in a detail not shown here. Equal entries are not always repeated. More than one record can exist for a structure, and the calls need not agree. Active and inactive are the calls of the source. The calls were made as follows: active = hit-call score of the fitted dose curve at least 0.9, where 1 is the maximum; inactive = score below 0.9.
# Biological target: Transcription factor Sp1 (Homo sapiens) (UniProt P08047)
# Sequence (P08047 whole entry, looked up): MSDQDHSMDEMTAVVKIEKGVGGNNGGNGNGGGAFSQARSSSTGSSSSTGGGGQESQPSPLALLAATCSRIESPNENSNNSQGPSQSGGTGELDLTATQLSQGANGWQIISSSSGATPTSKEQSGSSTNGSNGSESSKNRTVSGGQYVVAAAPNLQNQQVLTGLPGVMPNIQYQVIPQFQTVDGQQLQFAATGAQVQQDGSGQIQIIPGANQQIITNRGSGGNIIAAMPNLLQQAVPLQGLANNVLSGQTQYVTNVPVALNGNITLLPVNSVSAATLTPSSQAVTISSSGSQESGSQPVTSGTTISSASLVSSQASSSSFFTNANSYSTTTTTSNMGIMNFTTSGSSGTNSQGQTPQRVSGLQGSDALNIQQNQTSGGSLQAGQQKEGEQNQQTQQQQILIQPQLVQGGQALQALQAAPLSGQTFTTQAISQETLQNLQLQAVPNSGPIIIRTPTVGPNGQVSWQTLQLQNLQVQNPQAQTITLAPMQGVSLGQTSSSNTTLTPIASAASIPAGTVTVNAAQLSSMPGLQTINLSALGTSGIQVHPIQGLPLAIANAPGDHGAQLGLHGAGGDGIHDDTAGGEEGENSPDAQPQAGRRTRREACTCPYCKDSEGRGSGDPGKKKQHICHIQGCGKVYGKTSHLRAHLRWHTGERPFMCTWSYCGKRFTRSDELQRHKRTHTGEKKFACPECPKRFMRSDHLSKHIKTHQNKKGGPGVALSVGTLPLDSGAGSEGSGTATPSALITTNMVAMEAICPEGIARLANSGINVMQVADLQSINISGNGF
# Assay: ATG_Sp1_CIS: Attagene CIS-FACTORIAL HepG2 Assay for human Specificity Protein 1 (Sp1) (AID 2282961)
# Conditions: HepG2 Sp1 cis-reporter transcription, actives raise or lower the signal
# How it was run: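 Transient MRTU-transfected HepG2, 24 h compound exposure. Total RNA → oligo(dT) RT → PCR of reporter → 6-FAM primer extension → HpaI digest → CE. Endpoint fitted both directions vs DMSO.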
Structure (SMILES),AC50,outcome
COc1cc(-c2ccc(N)c(OC)c2)ccc1N,19.8 µM (active),inactive
CCSC(C)CC1CC(=O)C(C(CC)=NOC/C=C/Cl)=C(O)C1 (stereo not given),–,inactive
CC(=O)C=C(C)C,–,inactive
CCC(=O)c1ccccc1,–,inactive
CN(C)N=O,–,inactive
CCc1ccccc1N,–,inactive
BrCCBr,–,inactive
C[C@]12CC[C@H](O)CC1=CC[C@@H]1[C@@H]2CC[C@]2(C)C(=O)CC[C@@H]12,–,inactive
Nc1cccc2ccccc12,–,inactive
O=Cc1cccc(Oc2ccccc2)c1,–,inactive
O=CC=O,–,inactive
CCC[CH2][Sn]([CH2]CCC)([CH2]CCC)[O]C(=O)c1ccccc1,–,inactive
O=[N+]([O-])c1ccc2c3c(cccc13)CC2,–,inactive
C[C@H]1O[C@@H](O[C@H]2[C@@H](O)C[C@H](O[C@H]3[C@@H](O)C[C@H](O[C@H]4CC[C@@]5(C)[C@H](CC[C@@H]6[C@@H]5CC[C@]5(C)[C@@H](C7=CC(=O)OC7)CC[C@]65O)C4)O[C@@H]3C)O[C@@H]2C)C[C@H](O)[C@@H]1O,3.3 µM (active),–
O=C/C=C/c1ccccc1,–,inactive
Clc1ccc(C2(Cn3cncn3)CC(Br)CO2)c(Cl)c1 (stereo not given),–,inactive
Clc1ccc(COC(Cn2ccnc2)c2ccc(Cl)cc2Cl)cc1 (stereo not given),–,inactive
CCCCCCCCC(=O)NCc1ccc(O)c(OC)c1,–,inactive
Nc1ccc(-c2ccc(N)c(Cl)c2)cc1Cl,–,inactive
CCC1(c2ccc(N)cc2)CCC(=O)NC1=O (stereo not given),–,inactive

Structure (SMILES),AC50,outcome
Oc1ccc(-c2ccccc2)cc1,147 µM (active),–
CCCCCCCCCl,–,inactive
CC(=O)[O][Hg][c]1ccccc1,2.87 µM (active),–
O=C(O)C(Cl)(Cl)Cl,–,inactive
CC(C)(c1ccccc1)c1ccc(O)c(C(C)(C)c2ccccc2)c1,7.78 µM (active),–
COC[C@H](C)N(C(=O)CCl)c1c(C)csc1C,–,inactive
CC(=[OH+])/C=C(/C)[O-].CC(=[OH+])/C=C(/C)[O-].CC(=[OH+])/C=C(/C)[O-].[Fe],–,inactive
CCCCCCCCc1ccc(O)cc1,–,inactive
C[C@H]1CCCC(=O)CCC/C=C/c2cc(O)cc(O)c2C(=O)O1,–,inactive
O=C(O)C(F)(F)C(F)(F)C(F)(F)C(F)(F)C(F)(F)C(F)(F)C(F)(F)C(F)(F)C(F)(F)C(F)(F)F,–,inactive
Cc1ccc2ccccc2c1C,–,inactive
O=S(=O)(c1ccc(Cl)cc1)c1ccc(Cl)cc1,–,inactive
CC(C)(C)c1cc(O)ccc1O,–,inactive
COC(=O)Cc1ccccc1,–,inactive
COC(=O)c1sccc1S(=O)(=O)NC(=O)Nc1nc(C)nc(OC)n1,–,inactive
O=C(O)C(F)(F)C(F)(F)C(F)(F)C(F)(F)C(F)(F)C(F)(F)F,–,inactive
N#CCCO,–,inactive
C[C@]12CCC(=O)C[C@@H]1CC[C@@H]1[C@@H]2CC[C@]2(C)[C@@H](O)CC[C@@H]12,–,inactive
CCc1ccccc1C,–,inactive

# System: not listed separately
# Assay: ATG_SREBP_CIS: Attagene CIS-FACTORIAL HepG2 Assay for human Sterol Regulatory Element Binding (SREBP) (AID 2282962)
# Conditions: HepG2 Attagene cis-factorial SREBP reporter, mRNA; actives raise or lower the signal
# How it was run: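 Twenty-four hours after chemical dosing of transfected HepG2 cultures, reporter RNA was converted to cDNA, amplified, end-labelled with 6-FAM and resolved by capillary electrophoresis. Responses were fitted relative to DMSO.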
Structure (SMILES),AC50,outcome
COc1cc(-c2ccc(N)c(OC)c2)ccc1N,7.03 µM (active) and 39.9 µM (active),–
CCSC(C)CC1CC(=O)C(C(CC)=NOC/C=C/Cl)=C(O)C1 (stereo not given),–,inactive
CC(=O)C=C(C)C,–,inactive
CCC(=O)c1ccccc1,–,inactive
CN(C)N=O,–,inactive
CCc1ccccc1N,–,inactive
BrCCBr,–,inactive
C[C@]12CC[C@H](O)CC1=CC[C@@H]1[C@@H]2CC[C@]2(C)C(=O)CC[C@@H]12,–,inactive
Nc1cccc2ccccc12,170 µM (active),–
O=Cc1cccc(Oc2ccccc2)c1,–,inactive
O=CC=O,–,inactive
CCC[CH2][Sn]([CH2]CCC)([CH2]CCC)[O]C(=O)c1ccccc1,–,inactive
O=[N+]([O-])c1ccc2c3c(cccc13)CC2,–,inactive
C[C@H]1O[C@@H](O[C@H]2[C@@H](O)C[C@H](O[C@H]3[C@@H](O)C[C@H](O[C@H]4CC[C@@]5(C)[C@H](CC[C@@H]6[C@@H]5CC[C@]5(C)[C@@H](C7=CC(=O)OC7)CC[C@]65O)C4)O[C@@H]3C)O[C@@H]2C)C[C@H](O)[C@@H]1O,7.83 µM (active),–
O=C/C=C/c1ccccc1,–,inactive
Clc1ccc(C2(Cn3cncn3)CC(Br)CO2)c(Cl)c1 (stereo not given),8.75 µM (active),–
Clc1ccc(COC(Cn2ccnc2)c2ccc(Cl)cc2Cl)cc1 (stereo not given),–,inactive
CCCCCCCCC(=O)NCc1ccc(O)c(OC)c1,–,inactive
Nc1ccc(-c2ccc(N)c(Cl)c2)cc1Cl,–,inactive
CCC1(c2ccc(N)cc2)CCC(=O)NC1=O (stereo not given),–,inactive

Structure (SMILES),AC50,outcome
Oc1ccc(-c2ccccc2)cc1,–,inactive
CCCCCCCCCl,–,inactive
CC(=O)[O][Hg][c]1ccccc1,–,inactive
O=C(O)C(Cl)(Cl)Cl,–,inactive
CC(C)(c1ccccc1)c1ccc(O)c(C(C)(C)c2ccccc2)c1,4.24 µM (active),–
COC[C@H](C)N(C(=O)CCl)c1c(C)csc1C,–,inactive
CC(=[OH+])/C=C(/C)[O-].CC(=[OH+])/C=C(/C)[O-].CC(=[OH+])/C=C(/C)[O-].[Fe],–,inactive
CCCCCCCCc1ccc(O)cc1,–,inactive
C[C@H]1CCCC(=O)CCC/C=C/c2cc(O)cc(O)c2C(=O)O1,–,inactive
O=C(O)C(F)(F)C(F)(F)C(F)(F)C(F)(F)C(F)(F)C(F)(F)C(F)(F)C(F)(F)C(F)(F)C(F)(F)F,–,inactive
Cc1ccc2ccccc2c1C,–,inactive
O=S(=O)(c1ccc(Cl)cc1)c1ccc(Cl)cc1,–,inactive
CC(C)(C)c1cc(O)ccc1O,–,inactive
COC(=O)Cc1ccccc1,–,inactive
COC(=O)c1sccc1S(=O)(=O)NC(=O)Nc1nc(C)nc(OC)n1,–,inactive
O=C(O)C(F)(F)C(F)(F)C(F)(F)C(F)(F)C(F)(F)C(F)(F)F,–,inactive
N#CCCO,–,inactive
C[C@]12CCC(=O)C[C@@H]1CC[C@@H]1[C@@H]2CC[C@]2(C)[C@@H](O)CC[C@@H]12,26 µM (active) and 23 µM (active),inactive
CCc1ccccc1C,–,inactive
